Twelve compounds from PubChem BioAssay (NCATS) can be followed below.

Several values for one entry are separate records, joined by “and”; a condition that tells them apart may be missing. Equal entries are not always repeated. Inconclusive results are not listed. Activity calls are given as the source filed them. The call rests on the fitted dose curve; in most records, active means well fitted inhibition curve with a large enough effect; inconclusive means small, poorly fitted or top-dose-only effect; inactive means flat fitted curve, though single readings scatter.
Potency means the concentration at half of the fitted maximal effect.

This experiment in a line: Primary qHTS for inhibitors of nuclear receptor binding SET domain protein 2 (NSD2) in an isogenic RCH-ACV NSD2 p.E1099K mutant (9B) (AID 1645876). Further: nearly all actives have a fitted effect of over 70% in size. Particulars: RCH-ACV (leukaemia line) NSD2 E1099K (9B) viability, CellTiter-Glo, 72 h; series mostly up to 44.9 µM.
Turning to `C[C@]12CC[C@H](O)CC1=CCC1C2CC[C@]2(C)C(n3cnc4ccccc43)=CCC12` (some centres not stated), the Potency result is “inactive”.
In the case of `Cc1c(NC(=O)OC[C@@H]2COCCN2)cn2ncnc(Nc3ccc4c(cnn4Cc4cccc(F)c4)c3)c12`, the Potency was 16.6 µM (active).
Consider `CC(C)c1ccc(Cn2ccc3c4c(N)nc(NC5CC5)nc4ccc32)cc1`, for which the Potency was 0.372 µM (active).
Consider `Cc1ccc(C(N)=O)cc1Nc1nccc(-c2cn(C(C)C)c3cnccc23)n1`, for which the Potency is 3.32 µM (active).
Take `O=C(O)c1ccc2cc(-c3ccc(O)c(C45CC6CC(CC(C6)C4)C5)c3)ccc2c1`: the Potency is 0.934 µM (active).
Regarding `NC(=O)Nc1cc(-c2cccc(F)c2)sc1C(=O)N[C@H]1CCCNC1`, the Potency was 81.7 nM (active) and 74.2 nM (active).
As for `C[C@@]12O[C@@H](C[C@]1(O)CO)n1c3ccccc3c3c4c(c5c6ccccc6n2c5c31)CNC4=O`, the Potency is 0.0661 µM (active).
For `Cc1nc(Nc2n[nH]c3c2CN(C(=O)N[C@H](CN(C)C)c2ccccc2)C3(C)C)c2sccc2n1`, the Potency was 10.3 nM (active) and 11.8 nM (active).
For `C[C@@H]1CN(CC(=O)Nc2ccc3c(c2)Cc2cccc(-c4cc(=O)cc(N5CCOCC5)o4)c2S3)C[C@H](C)O1` the value was 5.9 µM (active); for `Nc1cc(C(F)(F)F)c(-c2cc(N3CCOCC3)nc(N3CCOCC3)n2)cn1`, 578 nM (active) and 1.18 µM (active).
For `CCN(CC)CCCCNc1ncc2cc(-c3cc(OC)cc(OC)c3)c(NC(=O)NC(C)(C)C)nc2n1` the value was 16.4 µM (active) and 14.8 µM (active).
In the case of `Nc1ccccc1NC(=O)c1ccc(CNC(=O)OCc2cccnc2)cc1`, the Potency was 578 nM (active) and 742 nM (active).
